Eight molecules from PubChem BioAssay (NCI) can be followed below.

Holding throughout (assay): NCI-60 one-dose screen, 48 h (100 = growth as untreated, 0 = no growth, -100 = all killed)
Holding throughout (settings): 10 µM unless noted

The test system of test [1] is NCI-H226 lung.
The subject of test [2] is NCI-H322M lung.
Test [3] has as its system HOP-62 NSCLC.
Test [4] has as its system NCI-H460 lung.
The test system of test [5] is HOP-92 NSCLC.
Test [6] deals with NCI-H522 lung.
Test [7] has as its system A549/ATCC NSCLC.
Test [8] relates to 786-0 renal.
For test [9], the system named is COLO 205 colon.
In test [10] the test system is DU-145 prostate.
Test [11] deals with K-562 leukemia.
Test [12] concerns MALME-3M melanoma.
The subject of test [13] is MDA-MB-231 breast.
The test system of test [14] is SF-268 CNS.
The subject of test [15] is SF-295 CNS.
The test system of test [16] is SF-539 CNS.
Test [17] relates to UACC-257 melanoma.
The subject of test [18] is M14 melanoma.
The subject of test [19] is RXF 393 renal.

Compounds without any hit were thinned out: in the full panel of roughly 83,000, 20% have a hit.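 Negative percent growth values reflect cell death: -40 means 40% of the cells present at the start died, and -100 means all died.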 A number with no mark means an inactive call. Active and inactive are the calls of the source. The calls were made as follows: active = growth percent below 10; inactive = the rest.

For `CC(=O)Nc1ccc(S(=O)(=O)NC2CCCCC2)cc1`, the growth is 86.6% in test [1]; 96.5% in test [2]; 96.3% in [3]; 102% in test [4]; 89.3% in test [5]; 92% in test [6]. Also, the growth is 93.3% in test [7]; 99.8% in [8]; 103% in test [9]; 113% in test [10]; 100% in [11]; 98.1% in test [12]. Further, the growth in [13] was 97.3%; in [14] it was 104%; in test [15], 96.4%; in test [16] it was 103%; in [17], 95.8%; in test [18] it was 101%.

For `COc1ccc(-n2cc(-c3cc(OC)c(OC)c(OC)c3)n(C(C)=O)c2=O)cc1`, the growth is 94.6% in test [1]; 78.8% in [2]; 126% in test [3]; 109% in test [4]; 85.7% in [5]; 77.4% in test [6]. For the same molecule, the growth was 99.8% in [7]; 64.5% in test [8]; 91.5% in test [9]; 109% in [10]; 92.9% in test [11]; 79.4% in [12]. Also, the growth in test [13] was 86.4%; in [19], 111%; in test [14] it was 94.7%; in test [15], 82.1%; in test [16], 90.2%; in test [17] it was 90.3%. The growth in [18] was 111%.

As to `COc1ccc(-c2nc(SC(C)C)nc(NNC(N)=O)c2C#N)cc1`, the growth in test [1] was 95.4%; in [2] it was 94.2%; in test [3] it was 83.7%; in test [4], 94.5%; in test [5], 78%; in test [6], 63.4%. The growth is 88.6% in test [7]; 95.5% in [8]; 117% in test [9]; 94.2% in [10]; 25.7% in test [11]; 81.2% in [12]. The growth in test [13] is 78.8%; in test [14], 84.9%; in test [15], 88.7%; in [16], 85.1%; in [17], 99.8%; in test [18] it was 99.6%.

In the case of `COc1cccc2cc(-c3cc4ccccc4[nH]3)/c(=N/C(=S)Nc3ccc(C)cc3)oc12`, the growth in test [1] was 55.1%; in test [2] it was 80.1%; in test [3], 22%; in test [4] it was 51.1%; in test [5], -6.31% (active); in [6], 84.8%. For the same molecule, the growth is 79.9% in test [7]; 59% in test [8]; 99.4% in test [9]; 66.4% in test [10]; 80.4% in test [11]; 66.6% in test [12]. Further, the growth was 39.4% in test [13]; 72.3% in test [14]; 79.5% in [15]; 45.7% in test [16]; 103% in test [17]; 95% in test [18].

In the case of `Cc1cccc(C)c1-c1cc(Cc2ccc(Cl)cc2)c(=O)[nH]n1`, the growth in [1] is 97.3%; in [2], 111%; in test [3], 99.4%; in test [4], 109%; in [5], 78.6%; in test [6] it was 95.3%. For the same molecule, the growth in test [7] is 37%; in test [8] it was 104%; in test [9], 108%; in test [10] it was 105%; in [11], 89.5%; in test [12] it was 111%. Also, the growth in [13] was 94.3%; in test [14] it was 93.6%; in test [15], 104%; in test [16], 111%; in test [17], 42.3%; in test [18], 114%.

In the case of `COc1cc(C2CC(c3cccc(Nc4ccncc4)c3)=NN2c2ccccc2)cc(OC)c1OC` (stereo unspecified), the growth was 96% in test [1]; 80.1% in test [2]; 59.6% in test [3]; 4.66% (active) in [4]; 28.1% in test [5]; 77.3% in test [6]. For the same molecule, the growth was 44.9% in [7]; 69.1% in test [8]; -52.5% (active) in [9]; 45.4% in test [10]; 0.38% (active) in test [11]; -77.7% (active) in [12]. Further, the growth was 63.4% in test [13]; 64.7% in [14]; 58.6% in test [15]; 76.9% in test [16]; -13.8% (active) in test [17]; 58.9% in test [18].

As to `CC(=O)[C@@H]1CC[C@]2(C(=O)n3ccnc3)CC[C@]3(C)[C@H](CC[C@@H]4[C@@]5(C)Cc6c([nH]c7ccccc67)C(C)(C)[C@@H]5CC[C@]43C)[C@@H]12`, the growth was 76.3% in test [1]; 95.3% in test [2]; 95.7% in [3]; 80.9% in test [4]; 93.9% in [5]; 82.9% in test [6]. For the same molecule, the growth in [7] was 68.2%; in [8] it was 94.4%; in test [9] it was 101%; in test [10], 98.5%; in [11], 67.7%; in [12], 102%. Also, the growth was 90.7% in test [13]; 106% in test [19]; 90.8% in test [14]; 82.8% in test [15]; 97% in [16]; 97.1% in test [17]. Moreover, in test [18], the growth was 96.1%.

As for `CC(C)(C)OC(=O)N1C/C(=C\c2ccoc2)C(=O)/C(=C/c2ccoc2)C1`, the growth in [1] was 98.3%; in [2], 87.7%; in [3], 93.9%; in test [4], 107%; in test [5] it was 100%; in test [6], 78.8%. In addition, the growth in test [7] is 102%; in test [8], 93.8%; in [9], 109%; in [10], 109%; in [11], 29.3%; in [12] it was 92.6%. Also, the growth in test [13] is 109%; in [14] it was 89.5%; in [15], 103%; in test [16], 106%; in test [17], 95.9%; in test [18] it was 94.2%.
